Drawing on ChEMBL document CHEMBL4513216, “Probing the Open Global Health Chemical Diversity Library for Multistage-Active Starting Points for Next-Generation Antimalarials” (ACS Infect Dis, 2020), this text covers INHIBITION for 72 compounds.

SMILES strings stand for the structures. The campaign covered roughly 69,000 compounds. About 8,600 (12%) showed an effect of 50% or more. The full list was thinned out, with strong results kept by preference.

The experiment has as its system Plasmodium berghei. Kind of experiment: Screen against P. berghei liver stage (PbLuc), transformed with Luciferase, at 10uM. The experiment is classed as functional, HepG2. The note with it: tested at 10 uM.
Turning to `Cc1nc2c(c(NCC(O)c3ccccc3Cl)n1)CCNCC2` (configuration not stated), the INHIBITION was -32.6%.

As to `CC(C1CCN(Cc2c(Cl)ccc(O)c2Cl)CC1)N1CCN(C)CC1` (configuration not stated), the INHIBITION was 21.145%.

As to `C=C1C(C)(C)[C@@H]2CC[C@]1(C(=O)N1CCC(n3cc(CO)nn3)CC1)C2`, the INHIBITION is 54.5%.

On to `Cc1ccoc1C(=O)N1CC[C@@H]2CN(C3CCOCC3)CCO[C@@H]2C1`, for which the INHIBITION came to 4.98%.

Take `CN(Cc1ccnc2ccccc12)C1CCS(=O)(=O)C1` (configuration not stated): the INHIBITION came to 45.2%.

Take `COc1ccc(N2CCN(C(=O)COc3nccc(C)n3)CC2)cc1`: the INHIBITION was 36.8%.

As for `Cc1nnsc1C(=O)N1C[C@@H]2CC[C@H]1CN(c1cnccn1)C2`, the INHIBITION is listed as 4.35%.

In the case of `CCCNC(=O)NC(=O)CNC(C)(C)c1ccc2c(c1)OCCO2`, the INHIBITION was determined as -4.94%.

Turning to `CCc1nc2ccccc2n1C(CC)C(=O)N(C)Cc1nc(C)c[nH]1` (configuration not stated), the INHIBITION is recorded as 12.9%.

In the case of `CC(=O)N1CCN(c2cc(C3CCNCC3)ccn2)CC1`, the INHIBITION is recorded as 7.19%.

As to `COc1ccc(C2CCCN2c2nnc(C)s2)c(OC)c1` (configuration not stated), the INHIBITION is given as 15.5%.

As for `Cn1cc(-c2cnc3n2CCC32CCN(S(C)(=O)=O)CC2)cn1`, the INHIBITION was -26.1%.

Consider `CCC1C(=O)NCCN1c1ccnc(C(C)(C)C)n1` (configuration not stated), for which the INHIBITION is 26.8%.

Regarding `CCOC(=O)CN(C)Cc1cnc(C)s1`, the INHIBITION is recorded as 8.38%.

On to `CCC(CCO)NS(=O)(=O)c1ccc(Br)cn1` (configuration not stated), for which the INHIBITION came to 65.4%.

Take `Cc1cs/c(=N\C(=O)Cn2nc(N3CCC(C)CC3)ccc2=O)[nH]1`: the INHIBITION turned out to be -6.73%.

On to `NS(=O)(=O)c1cccc(CNc2nccc(C(F)(F)F)n2)c1`, for which the INHIBITION is recorded as -14.6%.

For the compound `CCNc1cc2c(nn1)CCN(C(=O)CC1CCCCC1)C2`, the INHIBITION was determined as 30.2%.

As to `CN(Cc1cccnc1)C[C@@H]1OC[C@H]2CN(Cc3ccco3)CC[C@H]21`, the INHIBITION worked out at 8.03%.

Turning to `Cc1ccc2c(c1)C1(CCNCC1)CC2N1CCOCC1` (configuration not stated), the INHIBITION came out at -58.9%.

Take `COc1ccc(-n2cc3[nH][nH]c(=O)n3c2=O)cc1`: the INHIBITION is reported as -3%.

Turning to `Cc1c(COC(C)C)cccc1NC(=O)N1CCC(N2CCCC2)C1` (configuration not stated), the INHIBITION worked out at 36.3%.

In the case of `Cc1cc(CN(C)C(=O)c2ccc(F)c(C(F)(F)F)c2)no1`, the INHIBITION amounted to 23.5%.

Regarding `COc1cc(CNC(C)c2cccc(Cl)c2)cc(OC)c1OC` (configuration not stated), the INHIBITION was found to be 63.7%.

As for `CC(C)NC(=O)C1CN(C(=O)c2ccccc2)CC12CCOCC2` (configuration not stated), the INHIBITION came to 29.9%.

For the compound `CCN1CCCC(O)(CN(C)Cc2c(C)nn(C)c2C)C1` (configuration not stated), the INHIBITION amounted to 42.4%.

Regarding `CN(Cc1cccs1)C(=O)CN1CCCC(Cn2cncn2)C1` (configuration not stated), the INHIBITION came to -4.16%.

Consider `Cc1nc([C@@H]2C[C@H]3CN(Cc4scnc4C)C[C@H]3O2)no1`, for which the INHIBITION was -35.2%.

Consider `CCc1noc(CCC(=O)N[C@@H]2CC[C@@H](n3ccnc3C)[C@@H]2O)n1`, for which the INHIBITION worked out at 56.8%.

For the compound `O=C(O)CCc1cc2n(n1)CCCN(C(=O)c1ccc(F)cc1F)C2`, the INHIBITION was -13.5%.

On to `CCCc1n[nH]c(C2CN(C(=O)c3n[nH]c4ccccc34)CCO2)n1` (configuration not stated), for which the INHIBITION was 21%.

For `COCCN(C)C[C@H]1C[C@H](CO)CN(C(=O)c2ccc(=O)n(C)c2)C1`, the INHIBITION came to 50.7%.

In the case of `Cc1cc(C)n(C2CN(CCc3ccccn3)C2)n1`, the INHIBITION is 28.2%.

Turning to `Cc1ccccc1OC1CCN(C(=O)c2c[nH]c(=O)[nH]c2=O)CC1`, the INHIBITION is 60.4%.

Consider `COc1ccc(-n2cnnc2SCC(=O)NC(C)C)cn1`, for which the INHIBITION is 64.5%.

With `O=C1CC[C@H]2[C@H](CCN2C(=O)N2CCCC2)N1Cc1ccncc1`, the INHIBITION amounted to 41.2%.

On to `CCOc1cccc(C(C)NCc2ccc(OC)c(OC)c2OC)c1` (configuration not stated), for which the INHIBITION worked out at 38.5%.

Consider `CC1=Nc2c(c(O)nn2C(C)C)C(c2cccnc2)S1` (configuration not stated), for which the INHIBITION turned out to be -3.19%.

For `O=C1OCC(CO)N1Cc1cccc(Cl)c1F` (configuration not stated), the INHIBITION turned out to be 28.7%.

Consider `COC[C@@]12CC[C@@H](N3CCOCC3)C[C@H]1CCN(c1ncccc1C)C2`, for which the INHIBITION stood at 45.8%.

Regarding `CC(C)c1ccc(CNC(C)c2ccc(S(C)(=O)=O)cc2)cc1` (configuration not stated), the INHIBITION is 6.39%.

In the case of `Cc1n[nH]c(C)c1-c1nccnc1CC1CCN(S(C)(=O)=O)C1` (configuration not stated), the INHIBITION was -3.31%.

As for `Clc1cccc(-n2cnnn2)c1N1CCCC1`, the INHIBITION was 11%.

Consider `Cc1nnc(N2CCNCC2)c(C(N)=O)c1C`, for which the INHIBITION was 41.5%.

Regarding `Cc1nn(CCCNC(=O)C2CCN(S(C)(=O)=O)CC2)c(Cl)c1Cl`, the INHIBITION is reported as 14.8%.

`CN(C)C(=O)CN1CCC2(CCCN(Cc3cccnc3)C2)C1=O` (configuration not stated): the INHIBITION amounted to 72.9%.

For `CC(C)=CCN1C[C@@H]2CC[C@H]1CN(C(=O)CCc1nnc(C)[nH]1)C2`, the INHIBITION worked out at 41.2%.

Turning to `O=C(NCCNc1cc(N2CCCC2)ncn1)c1cnccn1`, the INHIBITION was 19.2%.

As for `CCCc1cnc(C)nc1N1CCC(Cn2cc(CO)nn2)CC1`, the INHIBITION is reported as 50.2%.

For the compound `O=C(Cn1cccn1)NCC1(c2ccccc2)CC1`, the INHIBITION is listed as -8.3%.

In the case of `Cc1nn(CC(=O)Nc2ccon2)c(C)c1Br`, the INHIBITION stood at 40.8%.

On to `COc1cccc(COCC(=O)N2CCCC(c3ccn[nH]3)C2)c1` (configuration not stated), for which the INHIBITION is 45.7%.

`Cc1cccc(OCCC(=O)N2CCCN(C(N)=O)CC2)c1C`: the INHIBITION worked out at 15.5%.

Turning to `CCN1CCC2(COCc3cnc(-c4cccnc4)nc32)C1` (configuration not stated), the INHIBITION is recorded as 28.4%.

On to `O=C(NC1CC1)N1CC[C@H](OCC2CC2)[C@@H]1Cc1cccnc1`, for which the INHIBITION is on record as 29%.

With `CNC(=O)CN1C(=O)CCC12CCCN(Cc1cccc(F)c1)C2` (configuration not stated), the INHIBITION is 32.1%.

On to `CN(C)C(=O)c1ccc(C2CCCN2C(=O)c2ccccc2N(C)C)s1` (configuration not stated), for which the INHIBITION came to 39.1%.

Take `CC(C)CCN1CCC2(CC1)NCc1ccccc1NC2=O`: the INHIBITION is 25.9%.

For the compound `Cc1ccc(CN2CCN(c3cncc(N(C)C)n3)CC2=O)cc1C`, the INHIBITION amounted to 56.3%.

For the compound `CC(=O)N1C[C@H]2CC[C@@H](C1)N(S(=O)(=O)c1ccc(F)cc1Cl)C2`, the INHIBITION was -10.2%.

In the case of `Cc1cnc(-c2nc(C3CCN(Cc4ccccc4Cl)CC3)no2)cn1`, the INHIBITION was 32.35%.

On to `Oc1ccc(N2CCC(Cc3ccccc3)CC2)nn1`, for which the INHIBITION was found to be 83.8%.

Turning to `CC/C=C(\C)CN1CCC(CNC(=O)c2c[nH]c(=O)c(Cl)c2)C1` (configuration not stated), the INHIBITION was 63.8%.

On to `O=C(Nc1cccnc1N1CCSCC1)c1ccc2c(c1)OCO2`, for which the INHIBITION is listed as 49.5%.

With `OCC(O)CSCc1cc(Cl)ccc1Cl` (configuration not stated), the INHIBITION is recorded as 5.41%.

Take `CNc1cc(CCNC(=O)C2CCCC2)nc(-c2ccccn2)n1`: the INHIBITION is reported as -9.34%.

As for `COC[C@@]12CCO[C@@H]1CCN(Cc1ccccc1F)C2`, the INHIBITION is on record as 23.5%.

In the case of `O=C(COc1coc(CN2CCCCC2)cc1=O)c1ccc(Cl)cc1`, the INHIBITION came out at 38.3%.

As to `Cc1cc(CN2CCN(CC(O)c3ccc(C)c(C)c3)CC2)no1` (configuration not stated), the INHIBITION is listed as 62.6%.

Consider `COc1ccc(OC)c(-n2cnnc2CN)c1`, for which the INHIBITION was found to be 45.7%.

Turning to `Cc1cc(C2CCCCN2C(=O)CN2C(=O)OC(C)(C)C2=O)no1` (configuration not stated), the INHIBITION turned out to be 47.2%.

`NC(=O)c1cc(C2CCCN(CCc3ccc4c(c3)CCO4)C2)n[nH]1` (configuration not stated): the INHIBITION came out at 74.3%.
